# Results from paper PMC5540273 (PLoS ONE, 2017).
# Legend:
# Settings in all cases: concentration: 1 μM, replicates: in singlicate; n = 1
# PCTK2 = test system: T1, PCTK2
# T1 construct: gene CDK17
# PCTK3 = test system: T2, PCTK3
# T2 construct: gene CDK18
# PDGFRA = test system: PDGFRA
# PDGFRB = test system: PDGFRB
# PDPK1 = test system: PDPK1
# PFTAIRE2 = test system: PFTAIRE2
# PFTK1 = test system: T3, PFTK1
# T3 construct: gene CDK14
# PHKG1 = test system: PHKG1
# PHKG2 = test system: PHKG2
# PIK3C2B = test system: PIK3C2B
# 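Further: KINOMEscan kinase panel screen.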
compound,measurement,setting,value
CN(c1ccc(F)c(NC(=O)c2cccc(OC(C)(C)C#N)c2Cl)c1)c1ccc2nc(NC(=O)C3CC3)sc2n1,%Inh,PCTK2,0%
same,%Inh,PCTK3,0%
same,%Inh,PDGFRA,97.8%
same,%Inh,PDGFRB,100%
same,%Inh,PDPK1,36%
same,%Inh,PFTAIRE2,11%
same,%Inh,PFTK1,0%
same,%Inh,PHKG1,7%
same,%Inh,PHKG2,0%
same,%Inh,PIK3C2B,15%
CCOc1nccc(-c2c(-c3ccc(F)cc3)ncn2C2CCNCC2)n1 [SB-249175],%Inh,PCTK2,5%
same,%Inh,PCTK3,17%
same,%Inh,PDGFRA,13%
same,%Inh,PDGFRB,8%
same,%Inh,PDPK1,6%
same,%Inh,PFTAIRE2,0%
same,%Inh,PFTK1,20%
same,%Inh,PHKG1,0%
same,%Inh,PHKG2,0%
same,%Inh,PIK3C2B,23%
Cn1cc(-c2ccc3c(c2)CCN3C(=O)Cc2cc(F)cc(C(F)(F)F)c2)c2c(N)ncnc21 [GSK2635225],%Inh,PCTK2,14%
same,%Inh,PCTK3,15%
same,%Inh,PDGFRA,93%
same,%Inh,PDGFRB,100%
same,%Inh,PDPK1,2%
same,%Inh,PFTAIRE2,22%
same,%Inh,PFTK1,22%
same,%Inh,PHKG1,0%
same,%Inh,PHKG2,3%
same,%Inh,PIK3C2B,0%
COC(=O)Nc1nc2ccc(Oc3ccc(CC(=O)Nc4cc(C(F)(F)F)ccc4F)cc3)cc2[nH]1 [GW680903],%Inh,PCTK2,0%
same,%Inh,PCTK3,30%
same,%Inh,PDGFRA,98.5%
same,%Inh,PDGFRB,100%
same,%Inh,PDPK1,0%
same,%Inh,PFTAIRE2,0%
same,%Inh,PFTK1,14%
same,%Inh,PHKG1,0%
same,%Inh,PHKG2,0%
same,%Inh,PIK3C2B,0%
CN(c1ccc(NC(=O)N2CCN(CCCN3CCOCC3)CC2)cc1)c1ccnc(Nc2ccc(CS(C)(=O)=O)cc2)n1.Cl [GW830899],%Inh,PCTK2,10%
same,%Inh,PCTK3,0%
same,%Inh,PDGFRA,73%
same,%Inh,PDGFRB,99.4%
same,%Inh,PDPK1,2%
same,%Inh,PFTAIRE2,14%
same,%Inh,PFTK1,0%
same,%Inh,PHKG1,40%
same,%Inh,PHKG2,0%
same,%Inh,PIK3C2B,0%
Cc1ccc(O)cc1Nc1ccnc2cc(-c3ccc(CN4CCCCC4)o3)ccc12 [GW557777],%Inh,PCTK2,0%
same,%Inh,PCTK3,8%
same,%Inh,PDGFRA,95.3%
same,%Inh,PDGFRB,99.7%
same,%Inh,PDPK1,0%
same,%Inh,PFTAIRE2,0%
same,%Inh,PFTK1,15%
same,%Inh,PHKG1,9%
same,%Inh,PHKG2,7%
same,%Inh,PIK3C2B,0%
O=C1NC(=O)C(c2ccccc2Cl)=C1Nc1cccc(Cl)c1 [SB-342409],%Inh,PCTK2,0%
same,%Inh,PCTK3,31%
same,%Inh,PDGFRA,0%
same,%Inh,PDGFRB,13%
same,%Inh,PDPK1,13%
same,%Inh,PFTAIRE2,21%
same,%Inh,PFTK1,13%
same,%Inh,PHKG1,0%
same,%Inh,PHKG2,0%
same,%Inh,PIK3C2B,0%
Cc1ccc(O)cc1Nc1ccnc2ccc(C(C)(C)C)cc12 [GW856805],%Inh,PCTK2,14%
same,%Inh,PCTK3,5%
same,%Inh,PDGFRA,64%
same,%Inh,PDGFRB,62%
same,%Inh,PDPK1,52%
same,%Inh,PFTAIRE2,12%
same,%Inh,PFTK1,21%
same,%Inh,PHKG1,24%
same,%Inh,PHKG2,0%
same,%Inh,PIK3C2B,23%
COc1ccc(C)c(Nc2ccnc(Nc3ccc(-c4cnc[nH]4)cc3)n2)c1.Cl [GW784041],%Inh,PCTK2,10%
same,%Inh,PCTK3,2%
same,%Inh,PDGFRA,0%
same,%Inh,PDGFRB,76%
same,%Inh,PDPK1,0%
same,%Inh,PFTAIRE2,0%
same,%Inh,PFTK1,0%
same,%Inh,PHKG1,0%
same,%Inh,PHKG2,8%
same,%Inh,PIK3C2B,0%
Cc1ccc(Nc2ccnc(Nc3ccc(C)c(F)c3)n2)cc1O.Cl [GW582868],%Inh,PCTK2,0%
same,%Inh,PCTK3,20%
same,%Inh,PDGFRA,3%
same,%Inh,PDGFRB,96.9%
same,%Inh,PDPK1,0%
same,%Inh,PFTAIRE2,0%
same,%Inh,PFTK1,1%
same,%Inh,PHKG1,0%
same,%Inh,PHKG2,0%
same,%Inh,PIK3C2B,0%
CS(=O)(=O)c1cccc(CNc2nc(Nc3ccc4c(c3)CCC(=O)N4)ncc2C(F)(F)F)c1,%Inh,PCTK2,0%
same,%Inh,PCTK3,4%
same,%Inh,PDGFRA,15%
same,%Inh,PDGFRB,62%
same,%Inh,PDPK1,32%
same,%Inh,PFTAIRE2,14%
same,%Inh,PFTK1,10%
same,%Inh,PHKG1,0%
same,%Inh,PHKG2,3%
same,%Inh,PIK3C2B,0%
Cc1cccc(Nc2nc(N[C@H]3CCCC[C@H]3N)ncc2C(N)=O)c1.Cl [GSK986310],%Inh,PCTK2,17%
same,%Inh,PCTK3,24%
same,%Inh,PDGFRA,12%
same,%Inh,PDGFRB,80%
same,%Inh,PDPK1,3%
same,%Inh,PFTAIRE2,24%
same,%Inh,PFTK1,29%
same,%Inh,PHKG1,33%
same,%Inh,PHKG2,44%
same,%Inh,PIK3C2B,0%
Nc1ncc(-c2ccc3nccc(-c4ccncc4)c3c2)cc1S(=O)(=O)N1CCCCC1 [GSK1693850],%Inh,PCTK2,26%
same,%Inh,PCTK3,0%
same,%Inh,PDGFRA,0%
same,%Inh,PDGFRB,22%
same,%Inh,PDPK1,0%
same,%Inh,PFTAIRE2,48%
same,%Inh,PFTK1,47%
same,%Inh,PHKG1,0%
same,%Inh,PHKG2,14%
same,%Inh,PIK3C2B,100%
CC(C)c1nc(-c2cccc(NS(=O)(=O)c3c(F)cccc3F)c2)c(-c2ccnc(Nc3ccc(N4CCOCC4)nc3)n2)s1.Cl [GSK1723980],%Inh,PCTK2,100%
same,%Inh,PCTK3,100%
same,%Inh,PDGFRA,88%
same,%Inh,PDGFRB,100%
same,%Inh,PDPK1,0%
same,%Inh,PFTAIRE2,69%
same,%Inh,PFTK1,82%
same,%Inh,PHKG1,0%
same,%Inh,PHKG2,0%
same,%Inh,PIK3C2B,7%
COc1ccc(NC(=O)c2ccoc2)cc1-c1ccc(C(=O)NCC2CC2)cc1 [GW810437],%Inh,PCTK2,9%
same,%Inh,PCTK3,0%
same,%Inh,PDGFRA,21%
same,%Inh,PDGFRB,4%
same,%Inh,PDPK1,0%
same,%Inh,PFTAIRE2,13%
same,%Inh,PFTK1,47%
same,%Inh,PHKG1,0%
same,%Inh,PHKG2,0%
same,%Inh,PIK3C2B,14%
COc1ccc(C2=C(Nc3cccc(O)c3)C(=O)NC2=O)cc1 [SB-390766],%Inh,PCTK2,0%
same,%Inh,PCTK3,16%
same,%Inh,PDGFRA,0%
same,%Inh,PDGFRB,26%
same,%Inh,PDPK1,0%
same,%Inh,PFTAIRE2,4%
same,%Inh,PFTK1,13%
same,%Inh,PHKG1,0%
same,%Inh,PHKG2,21%
same,%Inh,PIK3C2B,0%
